# Source: PubChem BioAssay (National Center for Advancing Translational Sciences (NCATS))
# TDP1 inh: blocks human tyrosyl-DNA phosphodiesterase 1. Q9NUW8. recombinant TDP1, AlphaScreen DNA substrate cleavage. Potency, µM (top dose mostly 130 µM), actives largely listed as inhibitors. actives 0.28% (n = 350,000). AID 485290; further: nearly all actives have a fitted effect of over 40% in size
#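 Signal: AlphaScreen proximity between streptavidin donor and anti-FITC acceptor beads on intact substrate. Reaction: Tdp1 1 nM, substrate 15 nM final, 5 min RT after 15 min compound preincubation.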
# HP1b binding inh: HP1-beta chromodomain-methylated histone interaction inhibition; P83916; AlphaScreen HP1-beta / biotin-H3K9me3 peptide binding; Potency, µM (series often up to 114 µM), usual class: inhibitors; actives 0.56% (n = 390,000); AID 540317; further: nearly all actives have a fitted effect of over 70% in size
# Target sequence (P83916 whole entry, looked up): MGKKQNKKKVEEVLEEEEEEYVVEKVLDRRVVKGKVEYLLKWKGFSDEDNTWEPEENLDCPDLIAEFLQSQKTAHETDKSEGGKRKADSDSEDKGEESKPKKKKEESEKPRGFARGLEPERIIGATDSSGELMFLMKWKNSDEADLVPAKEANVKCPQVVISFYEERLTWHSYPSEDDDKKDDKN
#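 Compound inhibition of the preformed complex between 50 nM HP1-beta and 50 nM biotinylated H3K9me3 peptide was read by AlphaScreen. Buffer was PBS pH 7.4 with 0.01% Tween-20. Incubations ran 30 min at room temperature, with 10 ug/mL donor/acceptor beads.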
# G9a inh: G9a (human) methyltransferase inhibition. Q96KQ7. G9a H3K9 monomethylation, AlphaScreen, 2 h. Potency, µM (top dose mostly 102 µM), actives largely listed as inhibitors. actives 8.8% (n = 350,000); further: nearly all actives have a fitted effect of over 75% in size
# Target sequence (Q96KQ7 913-1193 limits assumed): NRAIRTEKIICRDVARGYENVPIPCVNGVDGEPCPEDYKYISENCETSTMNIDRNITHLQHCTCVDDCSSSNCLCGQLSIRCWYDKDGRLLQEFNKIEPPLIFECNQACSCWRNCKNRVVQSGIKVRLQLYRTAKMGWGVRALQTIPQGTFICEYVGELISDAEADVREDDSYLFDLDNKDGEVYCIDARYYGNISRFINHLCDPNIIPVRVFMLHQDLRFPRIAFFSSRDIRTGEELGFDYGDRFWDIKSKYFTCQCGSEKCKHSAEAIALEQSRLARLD
#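 Using a bead-based AlphaScreen, monomethylated H3K9 product from 2 h room-temperature reactions (G9a 20 nM, peptide 500 nM, SAM 20 uM) was detected with 0.5 ug/mL rabbit anti-H3K9me1 antibody.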
# JMJD2A Tudor inh: JMJD2A Tudor domain (human) inhibition; O75164; AlphaScreen JMJD2A-Tudor / H3K4me3 peptide binding; Potency, µM (series often up to 114 µM), most hits filed as inhibitors; actives 4.4% (n = 390,000); further: nearly all actives have a fitted effect of over 50% in size
# BAZ2B block: inhibitors of human BAZ2B bromodomain; actives 4.4% (n = 360,000); AID 504333; Q9UIF8; AlphaScreen BAZ2B-H3K14Ac peptide displacement; Potency, µM (highest dose often 114 µM), usual class: inhibitors; further: nearly all actives have a fitted effect of over 60% in size
#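 Compounds, titrated to a top concentration of 110 uM, were incubated 30 min at room temperature with preformed BAZ2B/acetyl-K14 H3 peptide complex (50 nM each). Proximity signal was measured by AlphaScreen after 20 min with beads.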
# Sfp PPTase inh: Sfp phosphopantetheinyl transferase inhibition; Q9F4F7; Potency, µM, most hits filed as inhibitors; Biochemical Sfp PPTase activity, qHTS; actives 3.5% (n = 310,000);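 further: the enzyme is Sfp with the accession as filed and its product quenches rhodamine fluorescence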
#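 After 15 min at room temperature with compound, 15 nM Sfp received 5 uM rhodamine-CoA plus 12.5 uM BHQ-2-ybbR (50 mM Hepes pH 7.6, 10 mM MgCl2). Rate came from the fluorescence difference over 30 min, ex 525/em 598 nm.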
# Hits are given with their value; . = inactive; ? = inconclusive; / = no result shown; ! = not confirmed by another sample; [ ] = dose if it differs, or a comment. In the library only some 12% were active in any assay of this set; here they are far more common. The call rests on the fitted dose curve; in most records, active means well fitted curve in the direction sought with a large enough effect; inconclusive means small, poorly fitted or top-dose-only effect, or another doubt; inactive means no such curve, though single readings can be large; an effect the other way counts as inactive or inconclusive.
SMILES,TDP1 inh,HP1b binding inh,G9a inh,JMJD2A Tudor inh,BAZ2B block,Sfp PPTase inh
COc1ccccc1NC1=NC(C)(C)N=C(N)N1,.,.,.[2.33 µM],.,.,.
CC(C)OCCCNC(=O)c1sc(=S)n(C)c1N,.,?,14µM,.,.,50µM
COc1ccc(N2C(S)=C(C#N)C(=O)NC2c2ccco2)cc1 (stereo unspecified),.,.,35µM,.,.,28µM
C/C(=N\Nc1ncnc2sc(C)c(C)c12)c1ccccn1,/,.,25µM,32µM,7.1µM,.
CCC(C)n1cnc2c(c1=O)c1nc3ccccc3nc1n2Cc1ccc(OC)cc1 (stereo unspecified),.,.,.,.,.,.
CCc1cc(=O)oc2c(CNCc3ccccc3F)c(O)c(Cl)cc12,/,.,50µM,?,?,.
O=C(Nc1ccc2oc(-c3cccnc3)nc2c1)c1ccc(Br)cc1,/,.,.,.,.,/
C#CCOCCOCCOCCNc1nc(N2CCN(C(=O)CCCCCCCCCCNC(=O)Cn3cc(CCCCCN)nn3)CC2)nc(N2CCN(C(=O)CCCCCCCCCCNC(=O)[C@@H](CCC(=O)O)n3cc(CCCCCN)nn3)CC2)n1,.,.,.[2.33 µM],?,.,/
CC(C)CSc1nnc(-c2ccccc2)c(-c2ccccc2)n1,/,.,.,.,.,/
O=C(Nc1ccc(F)cc1Cl)c1ccc2c(=O)n3c(nc2c1)CCC3,.,.,?,.,.,/
C/C(=N\Nc1ncc(Cl)cc1Cl)c1ccc(N2CCOCC2)cc1,.,.,56µM,.,50µM,25µM
O=c1cc(CN2CCN(S(=O)(=O)c3ccccc3[N+](=O)[O-])CC2)nc2sccn12,.,.,39.8µM,.,/,.
O=C(COC(=O)c1cn(-c2ccccc2)nc1-c1cccnc1)NC1CC1,.,.,.,.,.,.
CC(=O)Nc1c(C)nn(-c2ccccc2)c1N1CCC(C(=O)Nc2ccc(Cl)cc2C)CC1,.,.,.,.,.,/
Cc1ccc(C)c(NC(=O)CSc2n[nH]c(-c3ccccn3)n2)c1,.[0.0935 µM],.,.,1.26µM,4.47µM,.
C=CCn1c(-c2cc(OC)c(OC)c(OC)c2)n[nH]c1=S,.,.,?,6.31µM,.,?
Cc1ccc(CNC(=O)c2ccc3c(c2)NC(=O)C(CS(=O)(=O)Cc2cccc(C)c2)N3)cc1 (stereo unspecified),.,.,14µM,.,.,/
COc1ccc(OC)c2sc(N3CCN(C(=O)c4ccc([N+](=O)[O-])s4)CC3)nc12,/,.,35µM,?,?,/
O=C1c2cccnc2C(Nc2ccccc2Br)N1Cc1ccco1 (stereo unspecified),.,.,50.1µM,.,.,56.2µM
CCC(=O)N1CCc2cc(Br)cc(S(=O)(=O)CCC(=O)N(CC)Cc3ccccc3)c21,.,.,.,.,.,/
CC(C)CC(=O)NNC(=S)Nc1ccc(S(N)(=O)=O)cc1,.,.,5.6µM,.,.,20µM
COc1ccc(/C=C2\SC(=O)N(CC(=O)Nc3cccnc3)C2=O)cc1OC,.,.,?,.,.,45µM
Cc1cc2c(NCCc3ccccc3)ncnc2s1,.,.,50µM,.,?,.
COC(=O)C1=C(C)N(c2ccc(OC)cc2)C(=O)/C1=C\c1cccs1,.,.,.,?,.,.
COc1ccc(CNC(=O)c2ccc(-c3nc(CSc4ccc(C)cc4)c(C)o3)cc2)cc1OC,.,.,?,.,.,/
SMILES,TDP1 inh,HP1b binding inh,G9a inh,JMJD2A Tudor inh,BAZ2B block,Sfp PPTase inh
O=Cc1ccnc(-c2ccc(OC(=O)c3ccco3)cc2)n1,.,.,.,.,.,.
CCOC(=O)c1cc2c(=O)n3ccccc3nc2n(CC2CCCO2)c1=NC(=O)c1ccccc1OCC (stereo unspecified),.,.,.,.,.,/
Cc1ccccc1CN(C)C(=O)CNC(=O)c1ccc2ccccc2c1,/,.,.[2.33 µM],.,.,.
COc1ccc(N(CC(=O)NCc2ccco2)C(=O)CCC(=O)Nc2ccccn2)cc1,.,.,.,.,.,.
CCOC(=O)C1CCN(S(=O)(=O)CCNC(=O)c2ccc3c(c2)OCO3)CC1,.,.,.[0.501 µM],.,.,/
N#C/C(=C/c1ccc(C(=O)O)cc1)C(=O)Nc1ccccc1,.,.,?,.,.,?
Cc1ccc(C(C)C)c(OCCN)c1,.,.,?,.,.,.
COc1ccc(C2CC(=O)Oc3c(C(CCN4CCCC(C)C4)c4ccc(N(C)C)cc4)c(OC)cc(OC)c32)cc1 (stereo unspecified),.,14.1µM,.,14.1µM,14.1µM,89.1µM!
COc1cc(C2/C(=C(/O)c3ccc(OCC(C)C)cc3)C(=O)C(=O)N2CCN(C)C)ccc1O (stereo unspecified),.,.,25.1µM,.,.,.
O=c1c2c3c(sc2nc(NCCO)n1-c1ccccc1)CCCC3,/,.,.,.,.,.
COc1cccc(N2CCN(C(=O)CCc3c(C)nc4c(c3C)c(=O)n(C)c(=O)n4C)CC2)c1,.,.,.,.,.,/
COc1ccc(S(=O)(=O)N/N=C(/C)c2ccncc2)cc1OC,.,.,11µM,.,.,.
CC(=O)c1cccc(NC(=O)c2cc(-c3ccco3)nc3ccccc23)c1,/,.,50.1µM,.,.,.
COc1cccc(C2c3c(ncn(-c4cccc(C#N)c4)c3=N)Oc3ccc4ccccc4c32)c1 (stereo unspecified),.,/,/,79µM,/,/
O=C(N/N=C/C=C/c1ccco1)c1cnccn1,.,.,45µM,50µM,.,10µM
O=C(CSc1nnc(-c2cccs2)n1Cc1ccco1)Nc1ccc2c(c1)OCO2,.,.,.[12.7 µM],.,?,?
CCOC(=O)C1CCN(Cc2ccccc2C(F)(F)F)CC1,.,?,16µM,2.8µM,79µM,.
COc1ccc(OC)c(C(=O)N2CCC(CCC(=O)NC3CC3)CC2)c1,.,.,.,.,.,.
CN1CCC(OC(=O)COc2ccc(Br)cc2)CC1,.,.,45µM,.,.,.
CCOc1ccc(NC(=O)COc2ccc3c(c2)CCC3)cc1OC,.,.,?,.,.,/
O=S(=O)(O)c1cccc2cccc(Nc3ccccc3)c12,/,.,/,50µM,/,/
Oc1ccc(NCc2cccs2)cc1,.,?,40µM,.,?,?
Cc1ccc(C)c(Nc2nc3nonc3nc2Nc2cccc(C)c2C)c1,.,.,.,?,?,/
CC(=O)Nc1ccc(/C=N/NC(=O)c2cc(-c3ccco3)nc3ccccc23)cc1,.,.,/,.,.,.
